Measured values published in PubChem BioAssay AID1159580 (chemical genetic matrix, 2015).
About 2,000 (36%) of roughly 5,500 compounds were called active. Another 18% or so got no clear call; they are omitted. Rule as the data show it: active = normalized growth mostly below about 0.91 (no sharp cut-off); inconclusive = no clear call, values can overlap the other calls; inactive = mostly above about 0.92. This is one part of the list.

Assay: chemical genetic growth profiling, strain panel (AID 1159580);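 also: tested at 20 µM; growth read once vehicle control cultures reached saturation at 30 °C; 1 = growth at the plate median or of vehicle wells; lower values mean less growth of the strain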
Conditions: growth OD
[1] = S. cerevisiae deletion strains, locus YAL013W, strain DEP1, stronger effect = lower value
[2] = S. cerevisiae deletion strains, locus YJR075W, strain HOC1, stronger effect = lower value
[3] = S. cerevisiae deletion strains, locus YMR307W, strain GAS1, stronger effect = lower value
[4] = S. cerevisiae deletion strains, locus YNL322C, strain KRE1, stronger effect = lower value
[5] = S. cerevisiae deletion strains, locus YPL055C, strain LGE1, stronger effect = lower value
[6] = S. cerevisiae deletion strains, locus YPL241C, strain CIN2, stronger effect = lower value

Measured: normalized growth

COc1ccccc1CC(=O)NC1CCN(Cc2ccccc2)CC1
inactive: [1] 1.01 | S. cerevisiae deletion strains, locus YBR229C, strain ROT2, stronger effect = lower value 1 | S. cerevisiae deletion strains, locus YDL101C, strain DUN1, stronger effect = lower value 1.01 | S. cerevisiae deletion strains, locus YDL134C, strain PPH21, stronger effect = lower value 1.02 | S. cerevisiae deletion strains, locus YDR150W, strain NUM1, stronger effect = lower value 0.993 | S. cerevisiae deletion strains, locus YEL061C, strain CIN8, stronger effect = lower value 1.02 | S. cerevisiae deletion strains, locus YGR078C, strain PAC10, stronger effect = lower value 1.01 | S. cerevisiae deletion strains, locus YGR229C, strain SMI1, stronger effect = lower value 1.02 | S. cerevisiae deletion strains, locus YHR030C, strain SLT2, stronger effect = lower value 0.943 | S. cerevisiae deletion strains, locus YHR087W, strain rtc3, stronger effect = lower value 0.998 | S. cerevisiae deletion strains, locus YJR043C, strain POL32, stronger effect = lower value 1.01 | [2] 1.02 | S. cerevisiae deletion strains, locus YKL190W, strain CNB1, stronger effect = lower value 1.01 | S. cerevisiae deletion strains, locus YLR039C, strain RIC1, stronger effect = lower value 0.947 | S. cerevisiae deletion strains, locus YLR058C, strain SHM2 (second series), stronger effect = lower value 1.01 | S. cerevisiae deletion strains, locus YLR085C, strain ARP6, stronger effect = lower value 1.04 | S. cerevisiae deletion strains, locus YLR262C, strain YPT6, stronger effect = lower value 0.826 | S. cerevisiae deletion strains, locus YML094W, strain GIM5, stronger effect = lower value 0.991 | S. cerevisiae deletion strains, locus YMR219W, strain ESC1, stronger effect = lower value 1.01 | S. cerevisiae deletion strains, locus YMR263W, strain SAP30, stronger effect = lower value 1.02 | [3] 1.11 | S. cerevisiae deletion strains, locus YNL153C, strain GIM3, stronger effect = lower value 1.01 | S. cerevisiae deletion strains, locus YNL298W, strain CLA4 (second series), stronger effect = lower value 1.04 | [4] 1 | S. cerevisiae deletion strains, locus YNR030W, strain Alg12, stronger effect = lower value 1.02 | S. cerevisiae deletion strains, locus YOL006C, strain TOP1, stronger effect = lower value 0.947 | [5] 1.01 | [6] 1.13 | S. cerevisiae deletion strains, locus YPR135W, strain CTF4, stronger effect = lower value 1.07 | S. cerevisiae strains, strain wild type, stronger effect = lower value 1.02

CC(C)Oc1cccnc1N(C)C1CCN(Cc2ccccc2)CC1
inactive: [1] 1.02 | S. cerevisiae deletion strains, locus YAL040C, strain CLN3, stronger effect = lower value 0.983 | S. cerevisiae deletion strains, locus YCL061C, strain MRC1 (second series), stronger effect = lower value 1 | S. cerevisiae deletion strains, locus YDR363W, strain ESC2, stronger effect = lower value 1 | S. cerevisiae deletion strains, locus YER002W, strain NOP16, stronger effect = lower value 0.967 | [2] 1.01 | [3] 1.03 | S. cerevisiae deletion strains, locus YNL128W, strain TEP1, stronger effect = lower value 1.01 | S. cerevisiae deletion strains, locus YNL175C, strain NOP13, stronger effect = lower value 0.991 | S. cerevisiae deletion strains, locus YNL197C, strain WHI3, stronger effect = lower value 0.991 | S. cerevisiae deletion strains, locus YNL224C, strain SQS1, stronger effect = lower value 1 | [4] 1.01 | S. cerevisiae deletion strains, locus YOR083W, strain WHI5 (second series), stronger effect = lower value 0.976 | [5] 1 | [6] 1.01
